Measured values taken from PubChem BioAssay (NCI).
About 83,000 compounds went through this panel and 20% of them were active in at least one assay; those are over-represented in the sample as a whole.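 Cells were grown in 96-well plates and exposed to the test compound at a single concentration for 48 hours; results are reported as percent growth, with values below 10 considered active.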 Calls of active or inactive are those of the source.

Assays:
Test in all cases: NCI-60 one-dose screen, 48 h (100 = growth as untreated, 0 = no growth, -100 = all killed)
Details in all cases: 10 µM unless noted
HCT-15 colon = test system: HCT-15 colon
HT29 colon = test system: HT29 colon
SNB-75 CNS = test system: SNB-75 CNS
SNB-19 CNS = test system: SNB-19 CNS
U251 CNS = test system: U251 CNS
PC-3 prostate = test system: PC-3 prostate
SK-MEL-5 melanoma = test system: SK-MEL-5 melanoma
UACC-62 melanoma = test system: UACC-62 melanoma
LOX IMVI melanoma = test system: LOX IMVI melanoma
SK-MEL-28 melanoma = test system: SK-MEL-28 melanoma

Measured: growth

COC1C[C@H](O[C@@H]2C[C@H](O[C@@H]3C[C@H](O[C@@H]4C(=O)c5c(cc6cc(O[C@H]7C[C@@H](O[C@H]8C[C@@H](O)[C@H](O)C(C)O8)[C@H](O)C(C)O7)c(C)c(O)c6c5O)C[C@H]4C(OC)C(=O)[C@@H](O)[C@@H](C)O)OC(C)[C@H]3O)OC(C)[C@@H]2O)OC(C)[C@@H]1O (stereo not given in full)
active: HT29 colon -8.54% | SNB-75 CNS -59% | SNB-19 CNS 0.994% | U251 CNS 0.915% | PC-3 prostate 9.36% | SK-MEL-5 melanoma -37.9% | UACC-62 melanoma -64.7% | LOX IMVI melanoma -3.35% | SK-MEL-28 melanoma -22.9%
inactive: HCT-15 colon 44.3%

O=S(=O)(Nc1cc(Br)c(O)c2ccccc12)c1ccc(F)cc1
inactive: HCT-15 colon 86.8% | HT29 colon 113% | SNB-75 CNS 100% | SNB-19 CNS 108% | U251 CNS 35.4% | PC-3 prostate 32% | SK-MEL-5 melanoma 48.9% | UACC-62 melanoma 54.2% | SK-MEL-28 melanoma 81.1%
active: LOX IMVI melanoma 0.868%

CCN1C(=O)N(CC)C2C1NN=c1s/c(=C\c3ccc(Cl)cc3Cl)c(=O)n12 (stereo not given)
inactive: SNB-75 CNS 19.7% | SNB-19 CNS 27.9% | U251 CNS 11% | PC-3 prostate 24.6% | UACC-62 melanoma 28.9% | LOX IMVI melanoma 18.3% | SK-MEL-28 melanoma 66.1%
active: HCT-15 colon 9.51% | HT29 colon 2.8% | SK-MEL-5 melanoma -20.8%

O=c1oc2ccc([N+](=O)[O-])cc2cc1Br
inactive: HCT-15 colon 100% | HT29 colon 102% | SNB-75 CNS 86.6% | SNB-19 CNS 108% | U251 CNS 101% | PC-3 prostate 96.8% | SK-MEL-5 melanoma 102% | UACC-62 melanoma 101% | LOX IMVI melanoma 97.2% | SK-MEL-28 melanoma 107%

Cc1cccnc1NC(=S)Nc1ncccc1C
inactive: HCT-15 colon 104% | HT29 colon 103% | SNB-75 CNS 96.2% | SNB-19 CNS 104% | U251 CNS 99.7% | PC-3 prostate 99.9% | SK-MEL-5 melanoma 101% | UACC-62 melanoma 100% | LOX IMVI melanoma 107% | SK-MEL-28 melanoma 111%

O=C(CSc1nc2ccc([N+](=O)[O-])cc2[nH]1)Nc1ccc(F)cc1
inactive: HCT-15 colon 64.9% | HT29 colon 71.6% | SNB-75 CNS 51.1% | SNB-19 CNS 69.2% | U251 CNS 45.7% | PC-3 prostate 54.9% | SK-MEL-5 melanoma 32.5% | UACC-62 melanoma 25.1% | LOX IMVI melanoma 64.8% | SK-MEL-28 melanoma 61.8%

N#C/C(=C\c1ccc(-c2ccc(Cl)cc2)o1)C(=O)Nc1ncc(Cc2ccc(Cl)cc2)s1
active: SNB-75 CNS -31.1% | U251 CNS -33.9%
inactive: HCT-15 colon 37.6% | HT29 colon 62.4% | SNB-19 CNS 79.1% | PC-3 prostate 28.8% | SK-MEL-5 melanoma 94.7% | UACC-62 melanoma 46.1% | LOX IMVI melanoma 15.5% | SK-MEL-28 melanoma 34.2%

CCNc1cc(-c2cccc(OC(F)(F)F)c2)nc2ccc(N3CCCC3)cc12
inactive: SNB-75 CNS 82.3% | SNB-19 CNS 27% | PC-3 prostate 15.1% | UACC-62 melanoma 50.7% | LOX IMVI melanoma 11.3% | SK-MEL-28 melanoma 30.6%
active: HCT-15 colon 4.85% | HT29 colon 4.79% | U251 CNS -68.3% | SK-MEL-5 melanoma -64.3%

Cn1ccc2c3c(ccc21)CC3=O
inactive: HCT-15 colon 105% | HT29 colon 116% | SNB-75 CNS 97.7% | SNB-19 CNS 105% | U251 CNS 111% | PC-3 prostate 110% | SK-MEL-5 melanoma 115% | UACC-62 melanoma 99.1% | LOX IMVI melanoma 119% | SK-MEL-28 melanoma 112%

O=[N+]([O-])/C(=C/C=C/c1ccccc1)c1ccccc1
active: LOX IMVI melanoma -0.767%
inactive: HCT-15 colon 10.8% | HT29 colon 26.9% | SNB-75 CNS 57.3% | SNB-19 CNS 85.9% | U251 CNS 37.2% | PC-3 prostate 43.6% | SK-MEL-5 melanoma 82.4% | UACC-62 melanoma 70.5% | SK-MEL-28 melanoma 12.6%

CO/N=C(/C)c1ccc(NC(=O)CSc2nnc(-c3ccncc3)n2-c2ccccc2)cc1
inactive: HCT-15 colon 73% | HT29 colon 78% | SNB-19 CNS 30.4% | U251 CNS 17.4% | PC-3 prostate 49.9% | SK-MEL-5 melanoma 25.2% | UACC-62 melanoma 26.1% | LOX IMVI melanoma 65.5% | SK-MEL-28 melanoma 64.9%
active: SNB-75 CNS -16.6%

CC(O)c1cnc(/C=C2\SC(=S)N(Cc3ccccc3)C2=O)s1 (stereo not given)
active: HT29 colon -8.15%
inactive: HCT-15 colon 83.6% | SNB-75 CNS 85.2% | SNB-19 CNS 97.9% | U251 CNS 54.9% | PC-3 prostate 34% | SK-MEL-5 melanoma 88.8% | UACC-62 melanoma 90.3% | LOX IMVI melanoma 41.2% | SK-MEL-28 melanoma 89.3%
